Values joined by “and” are separate entries in the source; they are usually repeats but may differ in a detail not shown here. Equal entries are not always repeated. Records with an inconclusive call do not appear. Entries that show only a call come without a potency. Active and inactive are the calls of the source. Unless noted, calls come from the whole dose curve; as a rule, active = well fitted curve in the direction sought with a large enough effect; inconclusive = small, poorly fitted or top-dose-only effect, or another doubt; inactive = no such curve, though single readings can be large; an effect the other way counts as inactive or inconclusive.
Columns and labels:
[1] = target: Mitogen-activated protein kinase 10 (Mus musculus) (UniProt Q61831); experiment: JNK3 AlphaScreen Assay (AID 530; active = well fitted curve in either direction with a large enough effect, not every such curve was filed as active;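 note: kinase came from lysate of stimulated human HepG2 cells; signal reports phosphorylation of biotinylated GST-cJun 1-79 at Ser73 with 10 µM ATP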); conditions: JNK3 lysate, c-Jun phosphorylation; series mostly up to 57.1 µM
Summary of the method: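 Phosphorylation of biotinylated GST-cJun(1-79) at Ser73 is measured by AlphaScreen proximity luminescence. Enzyme is JNK3 in HepG2 lysates activated with interleukin-1beta and tumor necrosis factor alpha; ATP is 10 uM final.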

[2] = Cell Viability - BJ (AID 421; calls by dose curve;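 note: potency is the fitted concentration of half-maximal effect; cells exposed to compound for 40 hours at 37 °C before readout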); conditions: BJ fibroblast viability, qHTS
Summary of the method: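 Normal human BJ foreskin fibroblasts, 1500/well in complete medium, treated 40 hr at 37 °C. Cellular ATP by CellTiter-Glo luminescence; normalized to DMSO and 100 uM tamoxifen, AC50 from Hill fit.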

[3] = Cell Viability - HepG2 (AID 433; calls by dose curve;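 note: potency is the fitted concentration of half-maximal effect; potency for ATP loss meaning cytotoxicity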); conditions: qHTS
Summary of the method: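 HepG2 hepatocellular carcinoma cells (1500/well) were treated with compounds for 40 h at 37 °C in complete medium; intracellular ATP was read by CellTiter-Glo luminescence. Data were normalized to DMSO and 100 uM tamoxifen, and AC50 came from Hill fits.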

[4] = Cell Viability - SK-N-SH (AID 435; calls by dose curve;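 note: potency is the fitted concentration of half-maximal effect; compound exposure lasted 40 h at 37 °C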); conditions: SK-N-SH neuroblastoma cell viability qHTS
Summary of the method: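 SK-N-SH human neuroblastoma cells (1500/well) were exposed to compounds in complete medium for 40 h at 37 °C, and intracellular ATP was then measured by CellTiter-Glo luminescence. AC50 was taken from Hill fits, normalized to DMSO and 100 uM tamoxifen.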

[5] = Cell Viability - HUV-EC-C (AID 542); conditions: HUV-EC-C endothelial cell viability, qHTS; series mostly up to 92.2 µM; note: nearly all actives have a fitted effect of over 35% in size
Summary of the method: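 Cells were seeded at 1000 per well and incubated 5 hr at 37 °C before compound addition. After 40 hr at 37 °C, CellTiter-Glo reagent was added for 20 min and luminescence read. AC50 values came from Hill-equation modelling.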

[6] = Cell Viability - Renal Proximal Tubule (AID 545); conditions: renal proximal tubule cells viability; at 91.7 µM (top of the series), primary cells of rat origin unless noted; note: nearly all actives have a fitted effect of over 40% in size
Summary of the method: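 Primary rat renal proximal tubule cells (1000/well) were treated with compounds for 40 hr at 37 °C in complete medium. Intracellular ATP was measured by CellTiter-Glo luminescence, and AC50 values came from Hill-equation fits of concentration-response data.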

[7] = Cell Viability - Mesenchymal (AID 546); conditions: mesenchymal cells viability, qHTS; series mostly up to 91.7 µM;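 note: cells exposed to compound for 40 hours before reading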
Summary of the method: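 In this qHTS cytotoxicity format, glomerulus-derived human mesenchymal kidney cells received compound for 40 hr, then luciferase-based ATP quantitation. Concentration-response data were fitted with the Hill equation.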

[8] = Cellular Toxicity (caspase-3) HepG2 (AID 654); conditions: HepG2 caspase-3 activation, luminescence, 0% = DMSO only, 100% = tamoxifen; series mostly up to 92.2 µM;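 note: cells exposed to compound for 16 hours before reading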
Summary of the method: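 Caspase 3/7 activation in HepG2 is measured as rising luminescence after a 16 hr treatment at 37 °C. Values are scaled between DMSO basal and 100 uM tamoxifen, and AC50 is fitted with the Hill equation.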

[9] = Cellular Toxicity (caspase-3) Jurkat (AID 655); conditions: Jurkat caspase-3 activation, luminescence, DMSO = 0%, tamoxifen = 100%; at 92.2 µM (top of the series);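 note: cells exposed to compound for 16 h at 37 °C before reading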
Summary of the method: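 Jurkat cells (5000/well) in complete medium were treated with compounds for 16 hr at 37 °C, then Caspase-Glo 3/7 luminescence was read after 20 min at room temperature. Data normalized to DMSO (basal) and 100 uM tamoxifen (100%); AC50 from Hill fit.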

[10] = Cellular Toxicity (caspase-3) HUV-EC-C (AID 656); conditions: HUV-EC-C cells, caspase-3 activation (apoptosis), vehicle = 0, 100 µM tamoxifen = 100%; series mostly up to 92.2 µM
Summary of the method: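 HUV-EC-C endothelial cells, 1000/well, were pre-incubated 5 hr at 37°C, then exposed to compounds for 16 hr at 37°C. Caspase-Glo 3/7 luminescence was read after 20 min at room temperature. AC50 came from Hill fits, normalized to DMSO and 100 uM tamoxifen.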

[11] = Cellular Toxicity (caspase-3) SHSY5Y (AID 657); conditions: SH-SY5Y caspase-3 activation, DMSO zero, 10 µM staurosporine = 100%; series mostly up to 91.7 µM
Summary of the method: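 SH-SY5Y human neuroblastoma cells (1500/well) were treated with compounds for 16 h at 37 °C, then Caspase-Glo 3/7 luminescence was read after 1 h at room temperature. Data normalized to DMSO and 10 uM staurosporine; AC50 from Hill fits.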

[12] = Cellular Toxicity (caspase-3) BJ (AID 658); conditions: BJ fibroblasts, luminescence, normalized: DMSO 0%, staurosporine 100%; series mostly up to 91.7 µM
Summary of the method: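 Plated BJ cells (1000/well) rested 5 hr, received compound for 16 hr at 37 °C, then Caspase-Glo 3/7 reagent for 1 hr at room temperature before luminescence reading.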

[13] = Cellular Toxicity (caspase-3) MRC-5 (AID 659); conditions: MRC-5 cells, luminescence, normalized: DMSO 0%, 10 µM staurosporine 100%; series mostly up to 91.7 µM
Summary of the method: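 Apoptosis readout in MRC-5 cells: luciferase light generated after caspase 3/7 cleaves a peptide-aminoluciferin substrate, measured post 16 hr compound incubation at 37 °C.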

[14] = Cellular Toxicity (caspase-3) Mesangial (AID 660); conditions: mesangial cells, normalized: DMSO 0%, 100 µM tamoxifen 100%; series mostly up to 91.7 µM;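 note: combined caspase 3 and 7 activity read by Caspase-Glo luminescence; cells exposed to compound for 16 h before the caspase read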
Summary of the method: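 Seed cells derived from normal human renal glomeruli, incubate 5 h, add compounds across concentrations and incubate 16 h at 37 °C. Caspase 3/7 activation is then quantified by luciferase light, with AC50 derived by Hill modeling.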

[15] = Cellular Toxicity (caspase-3) SK-N-SH (AID 661); conditions: SK-N-SH caspase-3 activation, qHTS, DMSO as zero, staurosporine as full; series mostly up to 91.7 µM
Summary of the method: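 Cells were seeded and incubated 5 hr at 37 °C, dosed with compound over a concentration range for 16 hr, then given Caspase-Glo 3/7 reagent for 1 hr at room temperature before luminescence reading.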

[16] = Cellular Toxicity (caspase-3) H-4-II-E (AID 663); conditions: H-4-II-E rat hepatoma, scaled: DMSO 0%, 100 µM tamoxifen 100%; series mostly up to 92.2 µM;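 note: cells exposed to compound for 16 hr before readout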
Summary of the method: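 Caspase 3/7 activation measured in H-4-II-E cells in complete culture medium after 16 hr treatment at 37 °C, using luciferase-coupled substrate readout; AC50 values come from Hill-equation fits of normalized concentration-response data.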

[17] = Cellular Toxicity (caspase-3) Renal Proximal Tubule (AID 667); conditions: renal proximal tubule cells; at 91.7 µM (top of the series), primary cells freshly taken from rat, solvent-only wells 0%, staurosporine 100% unless noted;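 note: cells exposed to compound for 16 hours at 37 °C before detection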
Summary of the method: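 Primary rat proximal tubule cells, 1000/well, 5 h plating at 37 °C, then compound 16 h at 37 °C. Caspase-Glo 3/7 reagent, 1 h RT, luminescence. Normalized to DMSO (basal) and 10 uM staurosporine (100%); Hill-fit AC50.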

[18] = qHTS assay for small molecule antagonists of retinoid X receptor alpha signaling (AID 588546; active = well fitted inhibition curve with a large enough effect in the signal ratio, with a control signal flat, not every such curve was filed as active; the % refers to the signal ratio;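 note: cells stimulated with 9-cis-retinoic acid as agonist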); conditions: HEK293T RXRa-UAS-bla, beta-lactamase ratio, antagonist mode; measured here: W530 green channel, cytotoxicity proxy
Summary of the method: (§1)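 Beta-lactamase reporter inhibition, read as CCF4 fluorescence ratio (ex 405, em 460/530 nm) after 2 h at RT. HEK293T UAS-bla cells, 2500/well, were stimulated with 9-cis-RA at 500 or 100 nM final alongside test compound for 18 h at 37 C.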

[19] = target: Retinoic acid receptor RXR-alpha (Homo sapiens) (UniProt P19793); experiment: as above; conditions: HEK293T RXRa-UAS-bla, beta-lactamase ratio, antagonist mode
Summary of the method: as §1

Retinoic acid receptor RXR-alpha (Homo sapiens), sequence (P19793 whole entry, looked up): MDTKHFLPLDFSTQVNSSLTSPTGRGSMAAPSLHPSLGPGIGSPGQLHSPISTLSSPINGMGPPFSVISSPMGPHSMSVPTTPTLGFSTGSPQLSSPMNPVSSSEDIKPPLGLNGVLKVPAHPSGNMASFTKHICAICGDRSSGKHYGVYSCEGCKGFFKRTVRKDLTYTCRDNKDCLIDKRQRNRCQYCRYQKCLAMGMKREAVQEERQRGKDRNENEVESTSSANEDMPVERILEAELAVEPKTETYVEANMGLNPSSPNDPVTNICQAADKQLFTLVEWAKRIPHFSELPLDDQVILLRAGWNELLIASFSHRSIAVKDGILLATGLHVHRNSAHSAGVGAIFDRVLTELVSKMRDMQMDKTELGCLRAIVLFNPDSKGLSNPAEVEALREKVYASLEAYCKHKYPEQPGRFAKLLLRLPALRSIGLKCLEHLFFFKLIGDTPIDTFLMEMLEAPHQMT

Structure (SMILES)	outcome [1]	Potency [2]	Potency [3]	Potency [4]	Potency [5]	activity change, negative = cytotoxicity [6]	outcome [7]	outcome [8]	caspase-3 activation [9]	outcome [10]	outcome [11]	outcome [12]	outcome [13]	outcome [14]	outcome [15]	outcome [16]	caspase-3 activation [17]	max response [18]	max response [19]
C#CCN(C)[C@@H](C)Cc1ccccc1	inactive																		
O=C(Oc1ccccc1)N1CCC[C@@]2(CCN(Cc3cc(C(F)(F)F)cc(C(F)(F)F)c3)C2)C1	inactive																		
O=NN(c1ccccc1)c1ccccc1	inactive	> 92 µM (inactive)	> 92 µM (inactive)	> 92 µM (inactive)	inactive	-4.13% (inactive)	inactive	inactive	3.48% (inactive)	inactive	inactive	inactive	inactive	inactive	inactive	inactive	1.42% (inactive)	-5.84% and -1.3%	-2.47% (inactive) and 4.6% (inactive)
CCCCCCCC(=O)Cl	inactive	> 92 µM (inactive)	> 92 µM (inactive)	> 92 µM (inactive)	inactive	-1.44% (inactive)	inactive	inactive	-0.927% (inactive)	inactive	inactive	inactive	inactive	inactive	inactive	inactive	8.29% (inactive)	-7.27%	17.7% (inactive)
O=C(Oc1ccccc1)N1CCC[C@@]2(CCN(C(c3ccccc3)c3ccccc3)C2)C1	inactive																		
O=C(Oc1ccccc1)N1CCC2(CCCN(Cc3nccs3)C2)CC1	inactive																		
O=[N+]([O-])c1cccc2ccccc12	inactive	> 92 µM (inactive)	> 92 µM (inactive)	> 92 µM (inactive)	inactive	-0.153% (inactive)	inactive	inactive	-1.75% (inactive)	inactive	inactive	inactive	inactive	inactive	inactive	inactive	-1.57% (inactive)	-1.12% and -4.23%	5.1% (inactive) and -1.16% (inactive)
C=CCOC(=O)c1ccccc1N	inactive	> 92 µM (inactive)	> 92 µM (inactive)	> 92 µM (inactive)	inactive	-5.75% [at 91.7 µM] (inactive)	inactive	inactive	0.746% (inactive)	inactive	inactive	inactive	inactive	inactive	inactive	inactive	0.151% [at 91.7 µM] (inactive)	-12.2%	2.96% (inactive)
OCC(Br)CBr (stereo not drawn)	inactive	> 92 µM (inactive)	> 92 µM (inactive)	> 92 µM (inactive)	inactive	0.652% (inactive)	inactive	inactive	0.101% (inactive)	inactive	inactive	inactive	inactive	inactive	inactive	inactive	0.653% (inactive)	-6.01%	1.29% (inactive)
Brc1ccc(Oc2cc(Br)c(Br)cc2Br)c(Br)c1		> 92 µM (inactive)	> 92 µM (inactive)	> 92 µM (inactive)	inactive	-20.3% [at 91.7 µM] (inactive) and -14.3% [at 91.7 µM] (inactive)	inactive	inactive	17.5% (inactive)	inactive	inactive	inactive	inactive	inactive	inactive	inactive	12.3% [at 91.7 µM] (inactive) and -6.38% [at 91.7 µM] (inactive)	10.6% and 6.53%	-5.38% (inactive) and -23.6% (inactive)
C=C(C)C#N	inactive	> 92 µM (inactive)	> 92 µM (inactive)	> 92 µM (inactive)	inactive	0.281% (inactive)	inactive	inactive	1.57% (inactive)	inactive	inactive	inactive	inactive	inactive	inactive	inactive	7.27% (inactive)	2.43% and -11.4%	-5.47% (inactive) and -20.9% (inactive)
O=C(c1ccco1)N1CCC2(CC1)CN(Cc1ccncc1)C2	inactive																		
Cc1ccc(O)c(C)c1	inactive	> 92 µM (inactive)	> 92 µM (inactive)	> 92 µM (inactive)	inactive	-11.8% [at 91.7 µM] (inactive)	inactive	inactive	2.67% (inactive)	inactive	inactive	inactive	inactive	inactive	inactive	inactive	-3.58% [at 91.7 µM] (inactive)	-12.5% and -7.89% and -6.08%	0.533% (inactive) and 0.504% (inactive) and 10.6% (inactive)
Cc1cccc(C#N)c1	inactive	> 92 µM (inactive)	> 92 µM (inactive)	> 92 µM (inactive)	inactive	-8.34% (inactive)	inactive	inactive	0.831% (inactive)	inactive	inactive	inactive	inactive	inactive	inactive	inactive	10.9% (inactive)	3.52%	20.5% (inactive)
C=CC1CC=CCC1 (stereo not drawn)	inactive	> 92 µM (inactive)	> 92 µM (inactive)	> 92 µM (inactive)	inactive	3.71% (inactive)	inactive	inactive	0.736% (inactive)	inactive	inactive	inactive	inactive	inactive	inactive	inactive	5.69% (inactive)	-1.79% and -13.7%	12.3% (inactive) and -16.5% (inactive)
CCOP(=S)(OCC)Oc1ccc([N+](=O)[O-])cc1	inactive	> 92 µM (inactive)	> 92 µM (inactive)	> 92 µM (inactive)	inactive	-6.62% (inactive) and -2.54% (inactive)	inactive	inactive	-2.23% (inactive) and 0.755% (inactive)	inactive	inactive	inactive	inactive	inactive	inactive	inactive	14.9% (inactive) and 4.17% (inactive)	14.9% and 8.35%	10.9% (inactive) and -20.1% (inactive)
CC(C)(OO)c1ccccc1	inactive	> 92 µM (inactive)	> 92 µM (inactive)	> 92 µM (inactive)	inactive	-8.61% (inactive)	inactive	inactive	-2.32% (inactive)	inactive	inactive	inactive	inactive	inactive	inactive	inactive	-7.39% (inactive)	16% and -6.37%	2.62% (inactive) and 5.92% (inactive)
Oc1ccc(Cl)cc1Cl	inactive	> 92 µM (inactive)	> 92 µM (inactive)	> 92 µM (inactive)	inactive	-7.07% (inactive)	inactive	inactive	3.55% (inactive)	inactive	inactive	inactive	inactive	inactive	inactive	inactive	-2.5% (inactive)	-7.11% and -14.1%	-2.36% (inactive) and -1.51% (inactive)
CC(C)CN1CC[C@@]2(CCCN(C(=O)Oc3ccccc3)C2)C1	inactive																		
C=CC(=C)C	inactive	> 92 µM (inactive)	> 92 µM (inactive)	> 92 µM (inactive)	inactive	5.45% (inactive)	inactive	inactive	0.843% (inactive)	inactive	inactive	inactive	inactive	inactive	inactive	inactive	-6.39% (inactive)	-1.77%	-0.537% (inactive)
C/C=C1\C[N@@+]2(C)CC[C@@]34C(=C(C=O)[C@H]1C[C@H]32)Nc1ccccc14	inactive																		
C[C@@]12CC[C@H]3[C@@H](CC[C@@H]4C[C@H]5S[C@H]5C[C@]43C)[C@H]1CC[C@H]2O	inactive																		

Source: PubChem BioAssay (NCATS)
